Only some compounds are listed: those with a hit (about 4.5% of all), similar ones and a draw of the others.
DAX1 inh-1 = DAX1 (NR0B1) inhibitors on StAR promoter, primary screen, cell-based, luminescence, SF-1 (NR5A1), full-length DAX-1 | HEK293T StAR-luciferase reporter, SF-1/DAX-1 repression relief | inhibition, % at 6.8 µM | 370,000 compounds, 1.1% hits | AID 652010, 2013;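 active = inhibition above the mean over all tested compounds plus 3 SD, cut at about 3.6% in these data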;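 also: 0% = DAX-1 cells with DMSO and 100% = cells lacking DAX-1 with DMSO; higher inhibition means more luminescence from relief of DAX-1 repression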
GAA850 FXN act = FXN promoter activators, primary screen, cell-based, luciferase luminescence, HEK293 lucGAA850 | 360,000 compounds, 0.56% hits | HEK293 lucGAA850 FXN promoter luciferase reporter, 24 h; percent of 10 µM SAHA response | AID 540364, 2011 | activation, % at 6 µM;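 active = activation above the average of all compounds screened plus 3 SD, cutoff fixed separately per campaign, cut at about 7.5% in these data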;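 also: 0% = DMSO wells and 100% = 10 µM SAHA wells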
hgDAF12 agonist = H. glycines DAF-12 receptor agonists, primary screen, cell-based, luminescence, HEK293, GAL4 fusion, UAS-luciferase | Nuclear hormone receptor DAF-12 (Heterodera glycines), GAL4 fusion | HEK293 GAL4-hgDAF12 UAS-luciferase reporter, agonist luminescence; normalized to butyrate control | activation, % at 6.8 µM | 370,000 compounds, 1.8% hits | AID 687014, 2013;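 active = activation above a cutoff set at the mean of all screened compounds plus 3 SD, cut at about 10% in these data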;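 also: 0% = DMSO wells and 100% = sodium butyrate wells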
DAX1 inh-2 = DAX1 (NR0B1) inhibitors, primary screen, cell-based, HEK293, Gal4-DAX1, luciferase luminescence. 340,000 compounds, 0.99% hits. AID 504766, 2011. inhibition, % at 6.75 µM. HEK293 Gal4-DAX1 luciferase reporter. Nuclear receptor subfamily 0 group B member 1 (Homo sapiens), P51843;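 active = inhibition above the mean over all tested compounds plus 3 SD, cut at about 4.2% in these data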;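 also: 0% = DAX1-transfected cells with DMSO and 100% = empty-vector control cells with DMSO; inhibition shows as a rise in luminescence from relieved DAX1 repression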
hcDAF12 agonist = H. contortus DAF-12 nuclear receptor activators, primary screen, cell-based, luminescence, HEK293, lit1-tk-luc reporter. AID 652067, 2013. 370,000 compounds, 1.4% hits. HEK293 hcDAF-12 lit1-tk-luc reporter; 0% DMSO, 100% Δ7-dafachronic acid. activation, % at 6.8 µM;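 active = activation above the mean of all tested compounds plus 3 SD, cut at about 5.5% in these data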;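 also: 100% = response to 3 µM Δ7-dafachronic acid high control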
ssDAF-12 act = S. stercoralis DAF-12 nuclear receptor activators, primary screen, cell-based, luminescence, HEK293, GRIP1 co-expression, lit1-tk-luc. Nuclear hormone receptor DAF-12 (Strongyloides stercoralis). HEK293 ssDAF-12/GRIP1 lit1-tk-luc reporter; % of 3 µM dafachronic acid response. activation, % at 6.8 µM. 370,000 compounds, 1% hits. AID 652126, 2013;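 active = activation above the mean over all tested compounds plus 3 SD, cut at about 0.9% in these data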;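 also: 0% = DMSO-only wells and 100% = 3 µM delta7-dafachronic acid wells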
LXR ag = LXR agonists, Gal4 luciferase reporter, confirmation, counter-screen for hcDAF-12 agonist project, cell-based, luminescence, HEK293, H. contortus campaign; 3,400 tested, under 10 active; AID 743027, 2013; shares compounds with hcDAF12 agonist; activation, % at 6.8 µM; HEK293 Gal4-LXR tk-luc reporter, 24 h; normalized: DMSO 0%, positive control 100%;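 active = mean percent activation of the reporter above a cutoff set as the average over tested compounds plus their standard deviation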
Target sequence (P55055 whole entry, looked up, the tested form may be a part): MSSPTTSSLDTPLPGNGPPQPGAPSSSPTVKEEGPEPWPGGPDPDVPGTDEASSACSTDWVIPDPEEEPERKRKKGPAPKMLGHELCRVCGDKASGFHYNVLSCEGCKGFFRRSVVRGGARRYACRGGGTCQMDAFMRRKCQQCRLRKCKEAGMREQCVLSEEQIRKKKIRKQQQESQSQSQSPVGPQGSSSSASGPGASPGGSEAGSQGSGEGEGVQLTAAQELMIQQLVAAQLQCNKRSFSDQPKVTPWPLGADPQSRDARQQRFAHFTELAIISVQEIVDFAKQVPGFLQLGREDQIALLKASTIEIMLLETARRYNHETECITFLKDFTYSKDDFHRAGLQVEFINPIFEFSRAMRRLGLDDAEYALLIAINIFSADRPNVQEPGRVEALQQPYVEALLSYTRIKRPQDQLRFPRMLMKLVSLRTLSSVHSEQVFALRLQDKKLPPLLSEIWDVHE
hcDAF12 conf = H. contortus DAF-12 receptor agonists, confirmation, cell-based, luminescence, HEK293, lit1-tk-luc, triplicate | shares compounds with hcDAF12 agonist | HEK293 hcDAF-12 lit1-tk-luc reporter; % of Δ7-dafachronic acid response | activation, % at 6.8 µM | 3,400 compounds, 61% hits | AID 743032, 2013;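 active = mean activation across triplicate tests above the threshold derived from the earlier primary screen, cut at about 5.5% in these data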;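 also: 0% = DMSO only wells and 100% = 3 µM Δ7-dafachronic acid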
An asterisk follows results filed as active; . = no result given.

SMILES	DAX1 inh-1	GAA850 FXN act	hgDAF12 agonist	DAX1 inh-2	hcDAF12 agonist	ssDAF-12 act	LXR ag	hcDAF12 conf
COc1ccc(C2c3[nH]c4ccccc4c3CCN2C(=O)c2ccc(=O)n(C)n2)c(F)c1 (stereo not given)	0	2	8	1	6.9*	0	0	5
Cc1onc(C(=O)N2CCOCC2)c1[N+](=O)[O-]	-1	0	-5	2	7.2*	-1	0	1
COc1ccc(N(CC(=O)NC(C)(C)C)C(=O)CCC(=O)Nc2nccs2)c(OC)c1	0	0	-1	3	-2	-2	.	.
COc1cccc(C(=O)Nc2nc3ccccc3[nH]2)c1	3	-6	11*	-4	7.4*	0	2	8.0*
COc1cccc(CN2CCC2(C)C(=O)NCCc2ccccn2)c1OC (stereo not given)	-1	1	-4	.	0	0	.	.
Cc1nn(-c2ccccc2)c(C)c1/C=N/O	0	4	1	0	-1	-1	.	.
COc1ccccc1C(=O)Nc1ccc(Br)cc1C	0	4	11*	2	7.0*	1	0	9.6*
CSc1nsc(NN)n1	1	1	11*	2	7.7*	0	0	5
CCS(=O)(=O)Nc1ccc2c(c1)C(=O)N(C)[C@@H]1CC[C@H](CC(=O)N3CCCCC3)O[C@H]1CO2	0	.	4	.	-2	-1	.	.
Cc1cc(C)n2c(SCC(=O)NC3CCCCC3C)nnc2n1 (stereo not given)	0	2	0	1	-1	-2	.	.
COc1ccc(NC(=O)c2cc3cc(OC)ccc3oc2=N)cc1	-1	0	-1	1	-1	0	.	.
O=C1Nc2ccc(Br)cc2C12NNc1ccccc1O2 (stereo not given)	0	0	2	-1	6.9*	0	0	2
CCn1c(SCC(=O)Nc2ccccc2-c2ccccc2)nnc1-c1cnccn1	0	.	-6	.	-2	-1	.	.
C[C@H](O)[C@@H]1CN2CCc3ccc(-c4ccc5c(c4)OCO5)cc3[C@@H]2C[C@@H]1N(C)CC1CCCCC1	-1	.	3	.	-1	-1	.	.
O=C(C1=NN[C@@H]2C(=O)N(c3cccc(F)c3)C(=O)[C@H]12)c1ccc2ccccc2n1	2	1	3	0	9.0*	1	0	3
O=C(Nc1cccc2nsnc12)c1cccs1	0	3	10	3	1	-1	.	.
Cc1ccc(NC(=O)c2cc3ccccc3cc2O)cc1	1	4	10	4.5*	10*	1	1	9.2*
O=C(CCCCCN1C(=O)C2C3C=CC(C3)C2C1=O)N1CCN(c2ncccn2)CC1 (stereo not given)	0	.	-2	.	-2	-1	.	.
CC1=NN(C(=O)c2nn(C)cc2Br)C(O)(C(F)(F)F)C1 (stereo not given)	2	3	10	0	8.9*	0	0	0
CCCCNC(=O)C[C@H]1C(=O)N(Cc2ccc(OC)cc2)C2=CCCCC[C@@]21C(=O)OC	0	.	-1	.	-1	-2	.	.
Clc1ccc(-c2nc3c4ccccc4ccn3c2Cc2ccsc2)cc1	2	.	8	.	8.8*	0	0	5.8*
Cc1ccc2nc(-c3ccc(Cl)cc3)c(Cc3cccc(F)c3)n2c1	3	.	8	.	0	0	.	.
O=C(Nc1ccccc1)Nc1cccc2nsnc12	3	4	9	2	8.9*	2.3*	1	12*
CC(C)c1ccc(NCCC(=O)c2cccs2)cc1	0	-1	7	4	1	-2	.	.
O=C(NCc1ccco1)c1c2c(nc3ccccc13)CCC2	0	1	1	3	2	-1	.	.
SMILES	DAX1 inh-1	GAA850 FXN act	hgDAF12 agonist	DAX1 inh-2	hcDAF12 agonist	ssDAF-12 act	LXR ag	hcDAF12 conf
O=C(Cn1nc(C(=O)O)c2ccccc2c1=O)c1c[nH]c2ccccc12	0	4	3	-1	7.3*	1	0	4
O=C(CCn1nnc2ccccc21)N1CCN(c2ccc(F)cc2)CC1	1	.	-1	.	-1	-1	.	.
Cn1c2ccc(Cl)cc2c2nc3ccccc3nc21	3	7	12*	2	8.8*	2.4*	0	8.5*
COc1cc(NC(=O)COc2cc(O)c3c(c2)OC(C)(C)CC3=O)cc(OC)c1	-2	1	-2	-2	-3	-2	.	.
c1ccc(COc2ccc(OCCCN3CCCC3)cc2)cc1	4.4*	5	8	0	7.3*	0	1	9.4*
O=C(COC(=O)c1cc([N+](=O)[O-])ccc1Cl)NC1CCCC1	0	0	1	1	10*	0	0	0
Nc1cc2nn(-c3ccccc3)nc2cc1Cl	4.4*	4	22*	2	14*	3.4*	1	17*
CN(C)CCCN1C(=O)c2cccc3cccc(c23)C1=O	0	2	4	0	4	0	.	.
Cc1cc2ccccn2c1C(=O)Nc1cccc(Cl)c1	1	3	6	2	7.0*	1	0	6.1*
O=C(O)c1ccc(Cn2cnc3c(=O)[nH]cnc32)cc1	1	0	1	1	10*	1.2*	0	-1
C/C(=C\C(=S)Nc1ccccc1)Nc1ccc2ccccc2c1	0	1	3	-1	6.9*	0	1	5
Cc1cc(N)n2ncc(-c3ccc(Cl)cc3)c2n1	3	3	10	1	6.7*	0	1	5

Assay outcomes from PubChem.
